In all, about 140,000 sequences were measured (“enrichment ratio after two sorts for PhoP signalling”: median about 0, highest 2% from about 11 on). Shown is part of a subset that was picked to be rich in the highest values.
B1: PhoQ; a variant is named by its letters at X, in order, P23837 (parent)
chain: MKKLLRLFFPLSLRVRFLLATAAVVLVLSLAYGMVALIGYSVSFDKTTFRLLRGESNLFYTLAKWENNKLHVELPENIDKQSPTMTLIYDENGQLLWAQRDVPWLMKMIQPDWLKSNGFHEIEADVNDTSLLLSGDHSIQQQLQEVREDDDDAEMTHSVAVNVYPATSRMPKLTIVVVDTIPVELKSSYMVWSWFIYVLSANLLLVIPLLWVAAWWSLRPIEALAKEVRELEEHNRELLNPATTRELTSLVRNLNRLLKSERERYDKYRTTLTDLTHSLKTPLXXLQXXLRSLRSEKMSVSDAEPVMLEQISRISQQIGYYLHRASMRGGTLLSRELHPVAPLLDNLTSALNKVYQRKGVNISLDISPEISFVGEQNDFVEVMGNVLDNACKYCLEFVEISARQTDEHLYIVVEDDGPGIPLSKREVIFDRGQRVDTLRPGQGVGLAVAREITEQYEGKIVAGESMLGGARMEVIFGRQHSAPKDE

Variants of: B1
Assay: enrichment ratio after two sorts for PhoP signalling (ratio (wild type AVST 3.29)); higher = more functional
Conditions: with PhoP (E. coli)

| Variant | enrichment ratio |
| --- | --- |
| YSLM | 9.22 |
| KKFE | ≤ 0.25 |
| ELTM | ≤ 0.25 |
| TLNS | 6.81 |
| EHKW | ≤ 0.25 |
| HFHT | ≤ 0.25 |
| QNLL | ≤ 0.25 |
| NWYY | ≤ 0.25 |
| IMGQ | ≤ 0.25 |
| PTPW | ≤ 0.25 |
| TWNY | ≤ 0.25 |
| MCHM | 16.7 |
| MDHM | ≤ 0.25 |
| KCHM | ≤ 0.25 |
| YPGL | ≤ 0.25 |
| SGWV | ≤ 0.25 |
| SGWN | ≤ 0.25 |
| SGNL | 0.304 |
| SGMV | 14.3 |
| SGMW | ≤ 0.25 |
| SGMF | 13.3 |
| SGHF | ≤ 0.25 |
| SGCV | 15.2 |
| SGMD | ≤ 0.25 |
| SGGF | 1.06 |
| SGMN | 30.2 |

| Variant | enrichment ratio |
| --- | --- |
| SGCI | 10.3 |
| IRYD | ≤ 0.25 |
| ARIW | ≤ 0.25 |
| QYQP | ≤ 0.25 |
| YDYL | ≤ 0.25 |
| LNRM | ≤ 0.25 |
| SGMG | 0.699 |
| SGMI | 25 |
| SGMS | 6.87 |
| EIPP | ≤ 0.25 |
| SPCC | ≤ 0.25 |
| FSCC | 1.27 |
| HPCC | ≤ 0.25 |
| FECC | 22.6 |
| HECC | 7.31 |
| EECC | ≤ 0.25 |
| TECC | 30 |
| SLCC | 8.22 |
| IECC | 11.9 |
| FCCC | ≤ 0.25 |
| SECC | 38 |
| IPCC | ≤ 0.25 |
| KYGK | ≤ 0.25 |
| RDWY | ≤ 0.25 |
| FLEP | ≤ 0.25 |
| HSIW | ≤ 0.25 |

| Variant | enrichment ratio |
| --- | --- |
| QECC | ≤ 0.25 |
| NECC | ≤ 0.25 |
| MECC | 14.4 |
| APCG | ≤ 0.25 |
| HWFW | ≤ 0.25 |
| QDYL | ≤ 0.25 |
| VLQC | ≤ 0.25 |
| VVQC | 12.7 |
| VYQC | ≤ 0.25 |
| TSQC | 14.5 |
| NHQC | ≤ 0.25 |
| THQC | 13.1 |
| SHQC | ≤ 0.25 |
| NSQC | ≤ 0.25 |
| KSQC | ≤ 0.25 |
| KAQC | ≤ 0.25 |
| TKQC | 12.8 |
| NQQC | ≤ 0.25 |
| FREL | ≤ 0.25 |
| PHMW | ≤ 0.25 |
| YKAD | ≤ 0.25 |
| LFMF | ≤ 0.25 |
| WKII | ≤ 0.25 |
| WHFY | ≤ 0.25 |
| WCRI | ≤ 0.25 |
| QMHI | ≤ 0.25 |

| Variant | enrichment ratio |
| --- | --- |
| QMGF | 6.84 |
| QMWW | ≤ 0.25 |
| QMHF | 13.5 |
| QMDS | ≤ 0.25 |
| QEGE | ≤ 0.25 |
| QMNG | 38.7 |
| QMDH | 15 |
| QMGE | 96.1 |
| QMMI | ≤ 0.25 |
| QMTH | ≤ 0.25 |
| QRNG | ≤ 0.25 |
| DWSK | ≤ 0.25 |
| GLGH | ≤ 0.25 |
| IMDI | ≤ 0.25 |
| QSMQ | ≤ 0.25 |
| VMGY | ≤ 0.25 |
| NRNH | ≤ 0.25 |
| TNKN | ≤ 0.25 |
| QMHQ | 13.4 |
| QMHM | 28.3 |
| QMNI | 9.75 |
| QMWQ | ≤ 0.25 |
| QENN | 3.33 |
| QMHP | ≤ 0.25 |
| QMNL | 3.36 |
| QRNF | ≤ 0.25 |

| Variant | enrichment ratio |
| --- | --- |
| QMNN | 12.1 |
| QMNF | 36 |
| QMPM | ≤ 0.25 |
| QMWM | ≤ 0.25 |
| DYPW | ≤ 0.25 |
| LWVM | ≤ 0.25 |
| GLWV | ≤ 0.25 |
| MEAP | ≤ 0.25 |
| GFED | ≤ 0.25 |
| ATGH | 5.03 |
| EKMA | ≤ 0.25 |
| QMVG | ≤ 0.25 |
| QMTR | ≤ 0.25 |
| QMHG | 13 |
| SENL | ≤ 0.25 |
| SEGM | 6.17 |
| SLYM | ≤ 0.25 |
| SEYM | 19.4 |
| SEQN | 21.6 |
| SEEN | ≤ 0.25 |
| ISAH | ≤ 0.25 |
| GGLK | ≤ 0.25 |
| HLNC | ≤ 0.25 |
| DDAI | ≤ 0.25 |
| QAIL | ≤ 0.25 |
| FARL | ≤ 0.25 |

| Variant | enrichment ratio |
| --- | --- |
| FAAN | ≤ 0.25 |
| MMLL | 1.58 |
| FFLL | ≤ 0.25 |
| MALL | 16.2 |
| FALL | 16.3 |
| ADHN | ≤ 0.25 |
| ALCG | 4.5 |
| WHCL | ≤ 0.25 |
| SADG | ≤ 0.25 |
| LGIQ | ≤ 0.25 |
| INMV | 24.2 |
| INIV | ≤ 0.25 |
| AIMC | ≤ 0.25 |
| INCV | ≤ 0.25 |
| AEVV | 14.7 |
| ANMS | 11.6 |
| ANMC | 22.9 |
| ANMG | ≤ 0.25 |
| ADVV | 8.21 |
| AWVV | ≤ 0.25 |
| ADMC | 2.74 |
| ANQF | 1.01 |
| HRGK | ≤ 0.25 |
